TIM10 inh – growth inhibitors of isogenic TIM10 control yeast, primary screen, counter-screen for tim10-1 yeast inhibitor project, luminescence, uHTS. S. cerevisiae TIM10 strain growth, BacTiter-Glo luminescence, 24 h. inhibition, % at 10 µM. hit rate 1.4% among 330,000;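 active means inhibition of 40% or more at the single tested concentration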;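 further: wild-type TIM10 isogenic control strain grown at permissive 25 °C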
PfHsp90 set2 – growth inhibition of PfHsp90-expressing yeast, primary screen, antimalarial PfHsp90 inhibitor project, S. cerevisiae, BacTiter-Glo luminescence, single point, set 2 | BacTiter-Glo ATP, 48 h; yeast lacking PDR1 and PDR3 efflux regulators | inhibition, % at 9.4 µM | hit rate 0.32% among 310,000;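 active means every replicate shows inhibition above about 80%, whatever the replicate mean, limit read from the data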
tim10-1 inh – growth inhibitors of tim10-1 mutant yeast, primary screen, luminescence, uHTS; S. cerevisiae tim10-1 ts strain growth, BacTiter-Glo, 24 h; inhibition, % at 20 µM; hit rate 2.2% among 330,000;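 active means inhibition of at least 40%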;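 further: mutant grown at 25 °C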
tim23-1 inh – growth inhibitors of tim23-1 mutant yeast, primary screen, luminescence, uHTS. inhibition, % at 20 µM. hit rate 1.3% among 330,000. S. cerevisiae tim23-1 growth, BacTiter-Glo luminescence, 24 h;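 active means growth inhibition of the mutant yeast at or above 50%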;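 further: temperature-sensitive mutant grown at 25 °C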
ATG4B inhibitor – ATG4B protease inhibitors, primary screen, biochemical, fluorescence, uHTS | Cysteine protease ATG4B (Homo sapiens), Q9Y4P1 | ATG4B cleavage of LC3-PLA2, NBD-HPC fluorescence, 1 h | inhibition, % at 8.33 µM | hit rate 0.51% among 340,000; in the data active means inhibition above about 40%
Target sequence (Q9Y4P1 whole entry, looked up): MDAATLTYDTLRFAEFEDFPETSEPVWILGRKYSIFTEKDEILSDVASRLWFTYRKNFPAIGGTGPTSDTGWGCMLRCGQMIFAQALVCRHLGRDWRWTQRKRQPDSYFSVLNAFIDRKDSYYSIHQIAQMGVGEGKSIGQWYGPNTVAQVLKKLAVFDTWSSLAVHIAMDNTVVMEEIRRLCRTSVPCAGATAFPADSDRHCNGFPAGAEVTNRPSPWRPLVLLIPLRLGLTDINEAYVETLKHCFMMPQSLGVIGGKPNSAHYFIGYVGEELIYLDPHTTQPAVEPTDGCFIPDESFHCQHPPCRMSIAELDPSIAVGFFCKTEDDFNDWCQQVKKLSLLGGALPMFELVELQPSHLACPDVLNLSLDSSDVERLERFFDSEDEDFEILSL
SKKanGAS inh – S. pyogenes SKKanGAS growth inhibitors in kanamycin, primary screen, streptokinase expression inhibitor project, SKKanGAS strain, BacTiter-Glo luminescence; AID 1662, 2009; 6 h; hit rate 1.3% among 300,000; inhibition, % at 7.5 µM;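 active means mean replicate score, as percent of positive control median, at least 50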;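 further: strain carries kanamycin resistance gene driven by streptokinase promoter and grows in 40 µg/ml kanamycin; loss of luminescence reflects streptokinase promoter inhibition or plain growth inhibition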
ATG4B confirm – ATG4B protease inhibitors, retest, confirmation, biochemical, fluorescence, single concentration; hit rate 92% among 320; shares compounds with ATG4B inhibitor; AID 504757, 2011; inhibition, % at 8.33 µM; ATG4B protease fluorescent substrate cleavage assay; in the data active means inhibition above about 39%
PLA2 counter – PLA2 enzyme inhibition, counter-screen for ATG4B inhibitor project, biochemical, single concentration, uHTS hits. shares compounds with ATG4B inhibitor. purified PLA2, NBD-C6-HPC fluorescence, 45 min. inhibition, % at 8.33 µM. hit rate 66% among 1,600. AID 588402, 2011; in the data active means inhibition above about 50%
Target sequence (P04054 whole entry, looked up): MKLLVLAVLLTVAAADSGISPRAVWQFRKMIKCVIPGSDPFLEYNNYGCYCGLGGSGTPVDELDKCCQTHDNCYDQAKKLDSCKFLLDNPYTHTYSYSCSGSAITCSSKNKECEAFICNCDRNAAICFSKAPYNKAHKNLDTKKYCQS
Of the large screens only hits and unclear results are named; the others gave an inactive call (follow-up assays come after a bar, where shown). In the library only some 4.7% were active in any assay of this set; here they are far more common.

CCOC(=O)c1ccc(COC(=O)c2ccc3c(c2)-c2ccccc2C3=O)cc1	none
Cc1[nH]c(=S)sc1Cc1ccc(F)cc1	ATG4B inhibitor 40 | PLA2 counter inactive
O=Cc1cn(CCC(=O)O)nc1-c1cccc(Br)c1	none (no result: SKKanGAS inh)
Cc1ccccc1N1CCN(C(=O)NCc2cccc(Cl)c2)CC1	ATG4B inhibitor 61.0 | PLA2 counter 72.7
Cc1cc(C(=O)COc2ccccc2C(N)=O)c(C)n1C1CC1	none
Cc1ccc(-c2csc(NC(=O)CSc3nc4ccccc4[nH]3)n2)cc1	none (no result: TIM10 inh, tim10-1 inh, tim23-1 inh)
CCN(CC)S(=O)(=O)c1ccc(N2CCOCC2)c(NC(=O)COc2ccccc2C)c1	ATG4B inhibitor 62.0 (no result: SKKanGAS inh) | PLA2 counter 75.9
O=C(O)c1cc(Cl)c(Cl)cc1C(=O)N(Cc1ccccc1)Cc1ccccc1	ATG4B inhibitor 43 | PLA2 counter 52
CC(C)c1ccc2c(c1)C(c1ccc(N3CCOCC3)cc1)=NNC(c1cccs1)=N2	ATG4B inhibitor 69.7 | PLA2 counter 72.3
C=CCOc1ccc(Br)cc1/C=N/O	none
CCOC(=O)c1oc2ccc(Br)cc2c1CSc1nnc(C)s1	ATG4B inhibitor 64 (no result: PfHsp90 set2) | PLA2 counter 67
NC(=O)C1Cc2ccccc2CN1C(=O)c1cc(C2CC2)nn1-c1ccccc1 (stereo unspecified)	ATG4B inhibitor 91.5 (no result: SKKanGAS inh) | PLA2 counter 92.3
O=C(Nc1ccc2nc(-c3ccco3)c(-c3ccco3)nc2c1)NC1CC1	ATG4B inhibitor 54.8 | PLA2 counter 60.3
Cc1cccc2c1cnn2C(=O)CCC(=O)N1CC(C)CC(C)C1 (stereo unspecified)	none
O=C(NN=Cc1c(O)ccc2ccccc12)c1ccncc1	none (no result: TIM10 inh, tim10-1 inh, tim23-1 inh, SKKanGAS inh)
CC1(C)SC(=S)N(NC(=O)Nc2cccc3ccccc23)C1N(O)C(=O)Nc1ccccc1 (stereo unspecified)	ATG4B inhibitor 46 | PLA2 counter 58
O=[N+]([O-])c1ccc(Cl)c(C2Nc3cccc4cccc(c34)N2)c1	ATG4B inhibitor 53.7 | PLA2 counter 71.3
COC(=O)N/N=C/c1cn(Cc2c(Cl)cccc2Cl)c2ccccc12	ATG4B inhibitor 42 | PLA2 counter 51
S=C(NCc1ccc(Cl)cc1)Nc1ccncc1	none
COc1cc(/C=N/NC(=O)c2cccc([N+](=O)[O-])c2)cc(OC)c1O	none
Cc1cccc(NC(=S)NC2CC3CCCC(C2)N3Cc2cccs2)c1C (stereo unspecified)	ATG4B inhibitor 49 | PLA2 counter 59
O=C1NC(=Nc2ccccc2Cl)S/C1=C\c1cccc([N+](=O)[O-])c1O	none
Cc1ccc(-c2ccc(/C=N/NC(=O)Cc3nnc(N)s3)o2)cc1Cl	ATG4B inhibitor 68 | PLA2 counter 77
Cc1ccc(C2=NOC(C)(c3nnc(-c4cccc(Cl)c4)o3)C2)cc1 (stereo unspecified)	none
O=c1c2ccccc2nc(SCc2cn3ccsc3n2)n1-c1ccccc1F	ATG4B inhibitor 65.6 | PLA2 counter 71.9
COc1ccc(S(=O)(=O)Nc2ccccc2C)cc1C(=O)N1CCOCC1	none
Cc1ccsc1C(=O)NCCC(c1ccccc1)c1ccccc1	ATG4B inhibitor 40.6 | PLA2 counter inactive
Cc1ccc(O)c(NC(=O)C2=CC(c3ccco3)=NS(=O)(=O)N2C)c1	none
COc1cc(NC(=O)[C@H]2CCCN2S(=O)(=O)c2cccc3cccnc23)cc(OC)c1OC	none (no result: SKKanGAS inh)
C[C@H]1CN([C@@H](C)CO)C(=O)c2cc(NC(=O)NC3CCCCC3)ccc2O[C@H]1CN(C)C(=O)Nc1ccc(C(F)(F)F)cc1	ATG4B inhibitor 62 (no result: SKKanGAS inh) | PLA2 counter 74
Cc1ccc(NS(=O)(=O)c2cc3c4c(cccc4c2)C(=O)NC3=O)cc1C	none
Cc1cc(NC(=O)CCN2C(=O)/C(=C/c3ccccc3F)SC2=S)no1	none (no result: PfHsp90 set2, ATG4B inhibitor)
Cc1nn(CC(=O)N2CCN(c3cccc(C(F)(F)F)c3)CC2)c(=O)c2cccn12	none
Cc1cccc(C)c1NC(=O)CCCSc1nc2ccccc2s1	ATG4B inhibitor 46.6 | PLA2 counter inactive
COC(=O)N/N=C/c1cn(Cc2ccc(Cl)cc2Cl)c2ccccc12	ATG4B inhibitor 53 | PLA2 counter 61
Cc1cccc(C)c1NS(=O)(=O)c1ccc(NC(=O)c2ccc(Cl)c([N+](=O)[O-])c2)cc1	ATG4B inhibitor 48.5 (no result: PfHsp90 set2) | PLA2 counter inactive
Cc1cc(NC(=O)c2cccc3c2C(=O)N(C2CCCCC2)C3)ccc1Br	none
Cc1ccc(OCc2cc(C(=O)N3CCc4sccc4C3)no2)cc1C	ATG4B inhibitor 57 | PLA2 counter 79
COc1ccc([C@H]2CC(=O)C=C(c3ccccc3-c3ccccc3)C2)cc1	ATG4B inhibitor 41.8 (no result: SKKanGAS inh) | PLA2 counter 57.7
Cc1ccc(C(=O)O)cc1N=Cc1cc(Br)cc(Br)c1O	PfHsp90 set2 107.4, ATG4B inhibitor 43.8 (no result: TIM10 inh, tim10-1 inh, tim23-1 inh) | ATG4B confirm 59.5 | PLA2 counter inactive
CS(=O)(=O)N(CC(=O)N1CCOCC1)c1ccc(Cl)cc1	none
COc1ccc(C(=O)NNC2=C(C(=O)C(F)(F)F)CCC2)cc1	none
CCn1nc([N+](=O)[O-])c(C(C#N)c2nc3cc(C(F)(F)F)ccc3s2)c(Cl)c1=O (stereo unspecified)	ATG4B inhibitor 99 | PLA2 counter 101
O=C(NNC(=S)Nc1ccc(Cl)c(Cl)c1)c1cccc([N+](=O)[O-])c1	ATG4B inhibitor 85.5 (no result: PfHsp90 set2) | PLA2 counter 91.0
CC(=O)c1ccccc1NC(=O)COc1ccc(N(C)S(=O)(=O)c2ccc(C)c(C)c2)cc1	ATG4B inhibitor 85 (no result: SKKanGAS inh) | PLA2 counter inactive
Cc1ccc(NC(=O)c2cc3c(s2)CCCC3)cc1	none
CCn1ccnc1CN(C)Cc1nc(-c2ccccc2)no1	none (no result: PfHsp90 set2)

From PubChem BioAssay
